This is a sample that favours compounds with a hit; in the whole collection about 6.5% have one here.
Lassa entry inh = Lassa virus entry inhibition; Lassa virus pseudotype entry inhibition, cell reporter; hit rate 1.2% among 300,000; AID 540256; Potency, µM (doses to about 37.9 µM), inactives show at the top dose activity change, negative = inhibition, most hits filed as inhibitors; calls by dose curve; tested in HEK293 cells; note: potency is the fitted concentration of half-maximal effect; nearly all actives have a fitted effect of over 50% in size
Marburg entry inh = inhibitors of Marburg virus binding or cell entry; hit rate 1.8% among 300,000; Potency, µM (doses to about 37.8 µM), inactives show at the top dose activity change, negative = inhibition, hits mostly inhibitors; Marburg virus pseudotyped entry inhibition, cell reporter; calls by dose curve; tested in HEK293 cells; note: potency is the fitted concentration of half-maximal effect
HCMV inh = blocks human cytomegalovirus replication. HFF cells, HCMV-luciferase reporter, 72 h; hits give low values. activity change, negative = inhibition, % at 57.5 µM. hit rate 4.5% among 410,000. AID 1259415; in the data active = activity change below about -60%; inconclusive = no clear call, values can overlap the other calls; inactive = above about -39%
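After 16 h attachment at 37C, HFF cells received test compound and HCMV-luciferase (1 PFU/cell); reporter luminescence read 72 h later, data normalized against buffer-only and known inhibitor Salinomycin.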
VACV Venus inh = vaccinia inhibition (Venus reporter) | hit rate 0.46% among 330,000 | Vaccinia virus Venus reporter expression, fluorescence | AID 720580 | Potency, µM (doses to about 36.5 µM), for inactives: at the highest dose activity change, negative = inhibition, most hits filed as inhibitors; calls by dose curve; tested in A549 cells; note: potency is the fitted concentration of half-maximal effect; nearly all actives have a fitted effect of over 30% in size
FMDV antiviral = antivirals against foot and mouth disease virus; Potency, µM (doses to about 57.9 µM), for inactives: at the top dose activity change, negative = inhibition, actives largely listed as inhibitors; hit rate 1.2% among 410,000; FMDV antiviral cell-based qHTS; calls by dose curve; tested in HEK293T cells; note: read-out not given here; potency is the fitted concentration of half-maximal effect; nearly all actives have a fitted effect of over 45% in size
VACV mCherry inh = inhibitors of vaccinia virus infection (mCherry reporter signal). Vaccinia virus mCherry reporter infection, fluorescence. Potency, µM (highest dose often 36.5 µM), inactives show top-dose activity change, negative = inhibition, hits mostly inhibitors. hit rate 0.63% among 310,000. AID 720579; calls by dose curve; tested in A549 cells; note: potency is the fitted concentration of half-maximal effect; nearly all actives have a fitted effect of over 35% in size
* = called active by the depositor; i = inactive; ? = inconclusive; . = no result given; + = active, no number; ! = not active in a repeat; [ ] = dose if it differs, or a comment. % is set by controls: 0 for no effect and ±100 for the full control effect.

SMILES | Lassa entry inh | Marburg entry inh | HCMV inh | VACV Venus inh | FMDV antiviral | VACV mCherry inh
COc1ccc(-c2oc3ccccc3c2C(=O)OCc2ccc([N+](=O)[O-])cc2)cc1 | . | . | -62* | -29% | -24% | -1%
CCCCN=CN1c2ccccc2-n2cccc2C1c1ccc(CC)cc1 (configuration not stated) | . | . | 52 | . | . | .
O=[N+]([O-])c1cc(S(=O)(=O)C(F)(F)F)ccc1Sc1nc2ccccc2[nH]1 | ? | ? | -103* | -12% | ? | -28%
CCCCOc1ccc(C(=O)NNC(=O)C2C3C=CC(C3)C2C(=O)O)cc1 (configuration not stated) | . | . | -60* | . | 11% | .
CCCC(=O)OCCNc1cc(SCc2ccco2)c2nonc2c1[N+](=O)[O-] | ? | ? | 16 | ? | 0% | 10µM*
Cc1ccc(C(c2nnnn2CCc2ccccc2)N2CCSCC2)cc1 (configuration not stated) | ? | 2.2µM* | ? | -8% | 19% | -20%
Cc1cc(C)nc(SC2=CS(=O)(=O)c3ccccc32)n1 | ? | 4.5µM* | -6 | 2µM* | ? | 13µM*
CCOC(=O)c1cc2c(=Cc3ccc(N(C)C)cc3)c3ccccc3n2[n+]1C | 11µM* | ? | -88* | 134% | 18µM* | 162%
COc1cccc(Nc2cc3c(cn2)cc(-c2cnn(C)c2)n3C)c1 | . | . | -15 | . | . | .
CCCOC(=O)c1ccc(NC(=O)COC(=O)C2CCN(c3ccc(C(F)(F)F)cn3)CC2)cc1 | . | . | 62 | . | 22% | .
CCOc1ccc(/C=C/c2nc(C#N)c(NC(C)c3ccccc3)o2)cc1 (configuration not stated) | ? | -16%[46.1 µM] | ? | -23% | -10% | -18%
COC(=O)C(C)Oc1ccc2cc(-c3ccccc3)c(=O)oc2c1 (configuration not stated) | 12%[46.1 µM] | ? | 0 | -19% | 15% | -27%
Cn1nnc2c(N3CCCCC3)ncnc21 | ? | . | -10 | -14% | -19% | -5%
Cc1sc(N/N=C/c2ccco2)nc1-c1ccccc1 | 21µM* | ? | -29 | -22% | 18% | -10%
CCc1ccc(OCCOCC(O)CN2CCN(Cc3ccc(Cl)cc3)CC2)cc1 (configuration not stated) | ? | ? | -29 | -25% | -7% | -7%
COc1cccc(CNC(=O)C(NS(=O)(=O)c2ccc3c(c2)CCN3C(C)=O)C(C)C)c1 (configuration not stated) | 4%[46.1 µM] | ? | +! | -18% | 9% | -9%
Nc1[nH]n2c(=O)cc(-c3ccccc3)nc2c1N=Nc1ccc(S(N)(=O)=O)cc1 | -2% | 5%[46.1 µM] | -9 | -6% | -5% | -1%
CCCCCCSc1ccc(-c2nc3ccc(C)cn3c2NCc2ccccc2)cc1OC | . | . | 64 | -20% | -1% | ?
CC(C)CC(NS(=O)(=O)c1ccc2[nH]c(=O)c(=O)[nH]c2c1)C(=O)O (configuration not stated) | 0% | ? | -33 | -3% | -9% | i
O=c1c2ccccc2nc(SCc2cn3ccsc3n2)n1-c1ccc(F)cc1 | 11µM* | ? | -77* | ? | ? | .
CC1=C(C(=O)OCc2ccc3c(c2)OCO3)C(c2ccc(Cl)cc2)NC(=O)N1 (configuration not stated) | ? | 2.1µM* | -86* | ? | . | ?
O=C(Nc1cccs1)Nc1c(F)c(F)c(F)c(F)c1F | ? | -23% | -61* | -15% | 20% | -17%
c1ccc(-c2nnc(-c3ccccn3)nn2)nc1 | . | . | 66 | -9% | ? | ?
O=[N+]([O-])c1ccc(C[n+]2cccc3ccccc32)cc1 | 14% | 8%[46.1 µM] | -10 | -9% | -2% | -18%
CCOC(=O)Nc1ccc(NS(=O)(=O)c2ccc(C)cc2)cc1 | 12µM* | -20% | 56 | -23% | 42% | -7%
SMILES | Lassa entry inh | Marburg entry inh | HCMV inh | VACV Venus inh | FMDV antiviral | VACV mCherry inh
Cc1ccc2sc(NC(=O)CSc3nc(C)cc(C)c3C#N)nc2c1 | ? | ? | 56 | . | 55% | .
CCC(CC)C(=O)Oc1c(Sc2ccccc2[N+](=O)[O-])c(C)nn1C(C)(C)C | -7% | -27% | 4 | -16% | ? | -28%
O[C@]1(c2ccc(F)cc2)CCNC1 | . | -7% | . | . | . | .
Nc1ncc(S(=O)(=O)c2ccc([N+](=O)[O-])cc2)s1 | 0%[46.1 µM] | -15%[46.1 µM] | 2 | ? | -12% | 7.1µM*
COc1cccc(-c2nc(SC(C(C)=O)C(=O)N(C)C)c3c(=O)n(C)c(=O)n(C)c3n2)c1 (configuration not stated) | -7%[46.1 µM] | . | -12 | -13% | 7% | -3%
Cc1cccc(OC(=O)Cn2c(C(F)(F)F)nc3ccccc32)c1 | 9% | ? | 24 | -3% | -8% | -8%
Cc1ccc(NC(=S)NC(=O)c2ccc(F)cc2)cc1S(=O)(=O)Nc1ccccc1Cl | ? | 1.1µM* | ? | ? | 6% | ?

Bioassay records (PubChem)
